From PubChem
MRP1 act = H69AR viability gain despite doxorubicin, primary screen, MRP-1 activator project, H69AR cells, CellTiter-Glo; viability rescue; viability increase, % at 10 µM; hit rate 0.61% among 140,000;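 active = viability gain under doxorubicin at or above a set limit, the compound median plus 3 SD, cut at about 4.7% in these data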;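 also: MRP-1 overexpressing cells given doxorubicin 25 µM after compound pretreatment; 18-22 h compound pretreatment then 72 h with doxorubicin before readout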
ERa coact inh = ERα–SRC-1 coactivator interaction inhibitors, primary screen, biochemical, TR-FRET, ERα LBD, estradiol-bound. hit rate 1.7% among 86,000. TR-FRET ER-alpha LBD / SRC-1 peptide. Estrogen receptor (Homo sapiens), P03372. AID 629, 2007. inhibition, % at 25.6 µM; in the data active = inhibition above about 50%
MRP resist rev = reversal of MRP1-mediated doxorubicin resistance, primary screen, H69AR cells, doxorubicin co-treatment | H69AR cells + 2 uM doxorubicin, CellTiter-Glo, 72 h | differential viability (reversal), % at 10 µM | hit rate 0.04% among 85,000;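 active = viability drop by adding the cancer drug above about 55%, with treated viability meeting a 40% cutoff, limit read from the data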;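 also: larger differential means the compound sensitizes cells more to doxorubicin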
ERb coact inh = inhibitors of ERβ-SRC1 coactivator interaction, primary screen, biochemical, TR-FRET, ERβ LBD, SRC-1 peptide; TR-FRET ER-beta LBD / SRC1-Cy5 peptide binding; receptor agonist-loaded with 1 µM estradiol; inhibition, % at 25.6 µM; hit rate 1.3% among 86,000;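 active = compounds whose percent inhibition of the receptor-coactivator binding signal exceeds about 50% in the single-dose screen, limit read from the data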
Smad3 FoxH1 inh = Smad3/FoxH1 peptide binding inhibitors, primary screen, biochemical, TR-FRET | Mothers against decapentaplegic homolog 3 (Homo sapiens), P84022 | TR-FRET Smad3/Dy647-FoxH1 peptide binding, europium anti-His | inhibition, % at 25 µM | hit rate 0.29% among 88,000;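 active = compounds that reduce the energy-transfer binding signal between the protein and its labelled peptide by more than half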
Target sequence (P84022 whole entry, looked up): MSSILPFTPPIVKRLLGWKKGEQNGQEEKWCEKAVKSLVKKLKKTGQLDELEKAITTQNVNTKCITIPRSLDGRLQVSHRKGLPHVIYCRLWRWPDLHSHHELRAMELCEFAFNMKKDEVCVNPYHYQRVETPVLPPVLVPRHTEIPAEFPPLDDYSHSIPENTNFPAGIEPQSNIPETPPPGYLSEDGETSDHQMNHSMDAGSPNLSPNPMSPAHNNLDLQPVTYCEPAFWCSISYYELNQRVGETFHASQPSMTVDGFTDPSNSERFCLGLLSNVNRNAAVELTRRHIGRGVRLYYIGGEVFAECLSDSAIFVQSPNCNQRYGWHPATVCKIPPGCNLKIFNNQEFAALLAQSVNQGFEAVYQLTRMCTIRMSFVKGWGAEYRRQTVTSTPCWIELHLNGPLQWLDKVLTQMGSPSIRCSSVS
ERa coact pot = enhancers of ERα–SRC-1 coactivator binding, primary screen, biochemical, TR-FRET, ERα LBD, low estradiol | Estrogen receptor (Homo sapiens), P03372 | TR-FRET ERalpha-LBD/SRC-Cy5 coactivator binding, 2 h; 100 = basal binding, no effect | coactivator binding (% of control), % at 25.6 µM | hit rate 1.3% among 86,000 | AID 639, 2007; in the data active = activity above about 200%;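 also: binding measured in presence of low estradiol as agonist stimulus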
Large screens that a line does not name were inactive; [ ] = dose if it differs, or a comment. A selection: hits, their analogues and other compounds. The true share with any hit is near 2.9%.

CS(=O)(=O)Nc1nnc(Cc2ccccc2)s1	MRP1 act 7.9
CCOC(=O)c1c(NC(=O)C2CCCO2)sc(C(=O)OC(C)(C)C)c1C (centres undefined)	none
Cc1ccc(S(=O)(=O)NCc2ccc3c(c2)cc(C)n3C)cc1	none
N#Cc1c(NC(=O)CSc2ncccn2)oc(-c2ccccc2)c1-c1ccccc1	ERa coact inh 59.9 (no result: MRP1 act)
O=C(COc1ccccc1)Nc1ccc(Cl)c(-c2nc3ncccc3o2)c1	ERa coact inh 50, ERa coact pot 226[fluorescence artefact?]
O=C(OCc1cccc2ccccc12)c1ccc2c(=O)[nH]c(CN3CCOCC3)nc2c1	none
N#CC1=C(N)N2C(=C(C#N)C13CCCCC3)SC1CCCCC12O (centres undefined)	none (no result: ERa coact inh, MRP resist rev, ERb coact inh, Smad3 FoxH1 inh, ERa coact pot)
CC(C)(C)NC(=O)C(c1ccc(F)cc1)N(Cc1ccco1)C(=O)c1csnn1 (centres undefined)	none
Cc1ccc(CSCCNC(=O)c2ccc(Cl)c(S(=O)(=O)N3CCOCC3)c2)cc1	none
O=C(COC(=O)C1CCCCC1C(=O)N1CCc2ccccc21)NCc1ccco1 (centres undefined)	ERa coact inh 50[fluorescence artefact?]
CC(=O)Nc1nnc(Cc2ccccc2)s1	none
COc1ccc(-n2ncc3c(=O)n(CC(=O)N4c5ccccc5CC4C)cnc32)cc1 (centres undefined)	MRP1 act 5.9
CCOC(=O)c1sc(NC(=O)C2CCCO2)c(C(=O)OCC)c1C (centres undefined)	ERa coact inh 57 (no result: MRP1 act)
Cc1ccc(OCC(=O)Nc2ccc(-c3nc4ncccc4o3)cc2)c(C)c1	ERa coact inh 51[fluorescence artefact?]
CC(=O)O[C@]1(C)N=NC2(CCCCC2)O1	none (no result: MRP1 act, ERa coact inh, MRP resist rev, ERb coact inh, ERa coact pot)
CC(=O)Nc1cccc(OCC(O)Cn2cnc3ccccc32)c1 (centres undefined)	none
CC(=O)Nc1nonc1-c1nc2ccccc2n1Cc1ccccc1	none (no result: ERa coact inh, MRP resist rev, ERb coact inh, Smad3 FoxH1 inh, ERa coact pot)
CCCCCOc1ccccc1C(=O)NCC(=O)O	ERb coact inh 79[fluorescence artefact?]
CCOc1cc(NC(=S)Nc2ccccc2OC)c(OCC)cc1NC(=O)c1ccccc1C	none (no result: ERa coact inh, MRP resist rev, ERb coact inh, Smad3 FoxH1 inh, ERa coact pot)
CCOC(=O)C1=C(C)NC(=O)NC1c1ccco1 (centres undefined)	ERb coact inh 66
N=C(N)SCc1cccc(-c2nc3ccccc3c(=O)o2)c1	none (no result: MRP1 act, ERa coact inh, MRP resist rev, ERb coact inh, ERa coact pot)
C/C(=N\[N+](C)(C)C)c1ccc(C)c(C)c1	none (no result: MRP1 act, ERa coact inh, MRP resist rev, ERb coact inh, ERa coact pot)
Nc1c(Cl)cc(Cl)cc1C(=O)OCC(=O)NC1CC1	ERb coact inh 55.1
COc1ccc(Cc2nnc3n2N=C(c2cc4ccccc4o2)CS3)cc1OC	none (no result: MRP1 act)
NC(=O)NOC[C@@H]1NC(=O)NC1=O	none (no result: MRP1 act, ERa coact inh, MRP resist rev, ERb coact inh, ERa coact pot)
CC(N=Cc1cccc(O)c1O)c1ccccc1 (centres undefined)	ERb coact inh 58[fluorescence artefact?]
Nc1[nH]c(=S)[nH]c(=O)c1N=Nc1c(Br)cc(S(N)(=O)=O)cc1Br	Smad3 FoxH1 inh 54.0 (no result: MRP1 act, ERa coact inh, MRP resist rev, ERb coact inh, ERa coact pot)
Cc1nn(C)cc1NC(=O)Cn1nc(C(F)(F)F)cc1C1CC1	none (no result: ERa coact inh, MRP resist rev, ERb coact inh, Smad3 FoxH1 inh, ERa coact pot)
Cc1ccc(S(=O)(=O)N(C)CC(=O)OCC(=O)c2c(N)n(C)c(=O)n(C)c2=O)cc1	none (no result: ERa coact inh, MRP resist rev, ERb coact inh, Smad3 FoxH1 inh, ERa coact pot)
OCCCN=C1CCCCC1	none (no result: MRP1 act, ERa coact inh, MRP resist rev, ERb coact inh, ERa coact pot)
CCN(CC)C1=CC(=O)OC12CCCCC2	ERb coact inh 61.5
COc1ccc(OC)c(NC(=O)c2cc(-c3ccc(C)cc3O)n[nH]2)c1	ERa coact inh 69.7 (no result: MRP resist rev)
Cc1cccc2cc(CN(Cc3ccco3)S(=O)(=O)c3ccc4c(c3)OCCO4)c(=O)[nH]c12	MRP1 act 11
O=C(Nc1cccc2nsnc12)c1ccc2c(c1)OCCO2	none
CCOC(=O)c1c(NC(=O)OC)sc(C(=O)N(CC)CC)c1C	MRP resist rev 76
COC(=O)CSc1ncnc2c1sc1nc(N3CCOCC3)c3c(c12)CCCC3	ERa coact pot 391[fluorescence artefact?]
CCOc1ccc2[nH]c(=O)c(CN(Cc3ccc(F)cc3)C(=O)N3CCCC3)cc2c1	ERa coact pot 331[fluorescence artefact?]
COc1cccc(-n2nnc3c(=O)n(Cc4ccc(C)cc4)cnc32)c1	none
Nc1ccc(S(=O)(=O)NCCS(=O)(=O)O)cc1	none (no result: MRP1 act, ERa coact inh, MRP resist rev, ERb coact inh, ERa coact pot)
NS(=O)(=O)c1ccc(N=Nc2c(-c3ccccc3)[nH]n(-c3nc(-c4ccccc4)cs3)c2=O)cc1	MRP1 act 5.3 (no result: ERa coact inh, MRP resist rev, ERb coact inh, Smad3 FoxH1 inh, ERa coact pot)
COc1ccccc1C1CC(c2ccc(Cl)cc2)Nc2ncnn21 (centres undefined)	MRP1 act 4.8
COCCn1c(C)cc(C(=O)COC(=O)c2ccc(N3CCCC3=O)cc2)c1C	none
Cc1cc(C)c2[nH]c(=O)c(CN(CC3CCCO3)S(=O)(=O)c3ccc4c(c3)OCCO4)cc2c1 (centres undefined)	none
O=C(Cn1c(=O)oc2cc(S(=O)(=O)N3CCCC3)ccc21)Nc1cccc(C(F)(F)F)c1	ERa coact inh 60.3[fluorescence artefact?], ERa coact pot 233.8[fluorescence artefact?]
Oc1oc(-c2ccccc2)nc1C=Nc1ccccc1	none
CCCn1nc(C(=O)Oc2ccc3c(C)cc(=O)oc3c2)c2ccccc2c1=O	none (no result: ERa coact inh, MRP resist rev, ERb coact inh, Smad3 FoxH1 inh, ERa coact pot)
O=C(COC(=O)C1CC2C=CC1C2)NCc1ccco1 (centres undefined)	ERa coact inh 72[fluorescence artefact?], ERb coact inh 57
COc1ccc(-c2oc(NC(=O)CCl)c(C#N)c2-c2ccc(OC)cc2)cc1	ERb coact inh 55.0[fluorescence artefact?]
Cc1ccccc1N=Cc1cccc(O)c1O	none (no result: ERa coact inh, MRP resist rev, ERb coact inh, Smad3 FoxH1 inh, ERa coact pot)
CC(=O)Nc1ccc(N=Cc2nc(-c3ccc(C)cc3)oc2O)cc1	ERa coact inh 81.4, ERb coact inh 51.3
O=c1c2ccccc2nc2n1C(CSc1ccc(Br)cc1)CN2 (centres undefined)	none (no result: ERa coact inh, MRP resist rev, ERb coact inh, Smad3 FoxH1 inh, ERa coact pot)
Cc1c(C(=O)O)sc2nc3n(c(=O)c12)CCC(C)CC3 (centres undefined)	none
Cc1ccc(-c2cc(C(=O)Nc3cc(C)ccc3C)[nH]n2)c(O)c1	none
COc1ccc(/C=N/N=C2/NC(=O)C(c3ccccc3)(c3ccccc3)S2)cc1	none
Cn1c(=O)c2cc(S(=O)(=O)Nc3ccc4c(c3)OCO4)ccc2n(C)c1=O	none
O=C(O)[C@H]1CCCN1Cc1cc2ccccc2c2ccccc12	none (no result: MRP1 act, ERa coact inh, MRP resist rev, ERb coact inh, ERa coact pot)
N#Cc1c(-c2ccc(Br)cc2)nc2n(c1=O)CCCS2	ERa coact pot 239
CCc1cccc(NC(=O)Cn2c(=O)oc3cc(S(=O)(=O)N4CCOCC4)ccc32)c1	none
c1coc(-c2nc(-c3ccco3)c(-c3ccco3)nc2-c2ccco2)c1	ERa coact inh 87.0[fluorescence artefact?], ERb coact inh 85.5[fluorescence artefact?]
